The supplement of paper PMC10849652
About 7,900 targets were measured; listed, in parts, are those with a hit and a random draw of the rest. About 0.6% of all pairs of compound and target were hits.

How the values were obtained:
Experiment in all cases: log2 fold change, soluble protein after heating vs DMSO (PISA); higher = thermal stabilisation; K562 cells, 10 uM, 30 min; active = over 0.2 and 3.5 SD of the protein, either way, in both replicates (recomputed)
[1] = compound: C#Cc1cccc(Nc2ncnc3cc(OCCOC)c(OCCOC)cc23)c1 [erlotinib]
How it was run: (§1)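 K562 cells at 2×10^6 cells/mL were given 10 μM compound for 30 min. Aliquots then went through 3 min of heating across 48°C-58°C, were pooled, and were extracted in PBS with 0.5% NP-40 at 4°C, and the supernatant after 21,000xg for 90 min was quantified by TMTpro 16plex LC-MS/MS with channel sums equalised. Thermal stability relative to control samples, from duplicates, is given as log2 fold change.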

[2] = compound: C/C(=N\NC(=O)C1=CC(=CC=C1)S(=O)(=O)N2CCOCC2)/C3=C(C=CC(=C3)Cl)O
How it was run: as §1

[3] = compound: C1=CC(=C(C=C1Cl)C2=NC3=NC=CN=C3C(=N2)NC4=CC=NC=C4)F
How it was run: as §1

[4] = compound: C1=CC(=CC=C1C2=NC3=C(N2)C=C(C=C3)C(=O)N)OC4=CC=C(C=C4)Cl
How it was run: as §1

[5] = compound: C1=CC2=C(C=CC(=C2)/C=C\3/C(=O)NC(=NCC4=CC=CS4)S3)N=C1
How it was run: as §1

[6] = compound: C1=CC2=NC=CN=C2C=C1/C=C/3\C(=O)NC(=O)S3
How it was run: as §1

[7] = compound: C1=CC=C(C=C1)C2=NC(=C(N2)C3=CC=NC=C3)C4=CC(=C(C=C4)Cl)O
How it was run: as §1

[8] = compound: C1=CC=C2C(=C1)C3=NNC4=CC=CC(=C43)C2=O
How it was run: as §1

[9] = compound: C1CCN(C1)C(=O)NC2=CC=CC(=C2)NC3=NC=C(C(=N3)NCCC4=CN=CN4)Br
How it was run: as §1

[10] = compound: C1CN(CCC1(CC2=CC=C(C=C2)Cl)N)C3=NC=NC4=C3C=CN4
How it was run: as §1

[11] = compound: C1COCCN1CCN2C3=CC=CC=C3N=C2NC(=O)C4=CC(=CC=C4)[N+](=O)[O-] [IRAK-1-4 Inhibitor I]
How it was run: as §1

[12] = compound: C=CC(=O)N1CCC[C@@H](n2nc(-c3ccc(Oc4ccccc4)cc3)c3c(N)ncnc32)C1 [ibrutinib]
How it was run: as §1

[13] = compound: CC(=O)c1cnc2ccc(-c3cc(Cl)c(O)c(Cl)c3)nc2c1N[C@H]1CC[C@H](CN(C)C)CC1
How it was run: as §1

[14] = compound: CC(C)(C)Cn1c(N)nc2ccc(-c3[nH]c(C(C)(C)C)nc3-c3ccc(F)cc3)nc21 [ralimetinib]
How it was run: as §1

[15] = compound: CC(C)(O)CC(=O)NCCn1ccc2ncnc(Nc3ccc(Oc4cccc(C(F)(F)F)c4)c(Cl)c3)c21
How it was run: as §1

[16] = compound: CC(C)C1=C2N=C(C=C(N2N=C1)NCC3=CC=CC=C3)NCCCCCCN
How it was run: as §1

[17] = compound: CC(C)C[C@@H](C=O)NC(=O)[C@H](CC(C)C)NC(=O)[C@H](CC(C)C)NC(=O)OCc1ccccc1
How it was run: as §1

[18] = compound: CC(C)N(C[C@H]1O[C@@H](n2cnc3c(N)ncnc32)[C@H](O)[C@@H]1O)[C@H]1C[C@@H](CCc2nc3cc(C(C)(C)C)ccc3[nH]2)C1 [pinometostat]
How it was run: as §1

[19] = compound: CC1=C(C(CC(=O)N1)C2=CC=C(C=C2)C(F)(F)F)C(=O)NC3=C(C=C4C(=C3)C=NN4)F
How it was run: as §1

[20] = compound: CC1=C(C2=C(C=C1)C(=O)C3=CC=CC=C3N2CCCN)C
How it was run: as §1

Measured: log2 fold change

MOV10 (UniProt Q9HCE1)
UniProt Q9HCE1, sequence (Q9HCE1 whole entry, looked up): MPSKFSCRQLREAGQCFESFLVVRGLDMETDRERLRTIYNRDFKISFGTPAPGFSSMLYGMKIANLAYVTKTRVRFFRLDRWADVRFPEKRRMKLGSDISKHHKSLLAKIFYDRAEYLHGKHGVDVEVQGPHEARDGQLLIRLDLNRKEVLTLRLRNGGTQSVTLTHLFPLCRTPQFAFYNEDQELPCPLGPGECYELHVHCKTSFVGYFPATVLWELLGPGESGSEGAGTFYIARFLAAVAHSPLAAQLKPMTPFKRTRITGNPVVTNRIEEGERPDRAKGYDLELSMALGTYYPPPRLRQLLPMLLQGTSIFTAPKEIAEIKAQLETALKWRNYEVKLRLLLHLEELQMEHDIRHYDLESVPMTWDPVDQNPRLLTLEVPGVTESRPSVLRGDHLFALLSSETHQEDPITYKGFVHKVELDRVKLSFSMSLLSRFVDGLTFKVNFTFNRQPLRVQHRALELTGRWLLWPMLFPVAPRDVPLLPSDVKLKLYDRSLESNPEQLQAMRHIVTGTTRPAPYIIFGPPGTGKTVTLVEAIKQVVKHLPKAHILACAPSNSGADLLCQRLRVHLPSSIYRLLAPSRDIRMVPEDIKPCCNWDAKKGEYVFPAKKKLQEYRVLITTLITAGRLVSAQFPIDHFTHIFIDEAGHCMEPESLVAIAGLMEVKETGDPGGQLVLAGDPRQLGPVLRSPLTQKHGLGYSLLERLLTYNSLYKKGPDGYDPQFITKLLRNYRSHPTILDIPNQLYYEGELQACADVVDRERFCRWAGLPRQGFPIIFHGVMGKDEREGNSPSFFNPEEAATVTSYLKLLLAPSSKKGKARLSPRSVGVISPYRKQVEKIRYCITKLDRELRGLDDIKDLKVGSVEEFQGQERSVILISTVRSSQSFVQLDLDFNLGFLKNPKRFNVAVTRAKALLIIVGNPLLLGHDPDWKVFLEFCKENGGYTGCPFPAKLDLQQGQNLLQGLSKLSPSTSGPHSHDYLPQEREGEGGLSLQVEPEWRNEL
inactive: [1] -0.103 | [2] -0.062 | [3] -0.242 | [4] 0.026 | [5] -0.002 | [6] 0.049 | [7] -0.049 | [8] -0.054 | [9] 0.04 | [10] -0.158 | [11] -0.135 | [12] 0.002 | [13] 0.069 | [14] 0.12 | [15] 0.082 | [16] 0.02 | [17] 0.033 | [18] 0.163 | [19] -0.052 | [20] -0.305

MIS12 (UniProt Q9H081)
UniProt Q9H081, sequence (Q9H081 whole entry, looked up): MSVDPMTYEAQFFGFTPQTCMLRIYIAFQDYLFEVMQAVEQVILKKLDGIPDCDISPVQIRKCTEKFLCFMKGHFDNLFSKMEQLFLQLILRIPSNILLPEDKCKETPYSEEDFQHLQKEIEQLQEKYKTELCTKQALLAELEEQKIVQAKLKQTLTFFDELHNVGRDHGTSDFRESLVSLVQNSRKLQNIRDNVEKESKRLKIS
inactive: [1] 0.103 | [2] 0.083 | [3] 0.012 | [4] 0.002 | [5] 0.107 | [6] 0.052 | [7] -0.063 | [8] -0.018 | [9] -0.16 | [10] -0.016 | [11] 0.024 | [12] 0.026 | [13] -0.025 | [14] -0.004 | [15] -0.151 | [16] -0.087 | [17] 0.06 | [18] 0.006 | [19] 0.019 | [20] -0.035

NDUFB10 (UniProt O96000)
inactive: [1] -0.009 | [2] -0.067 | [3] 0.018 | [4] 0.03 | [5] 0.06 | [6] 0.025 | [7] -0.038 | [8] -0.021 | [9] 0.026 | [10] 0.045 | [11] 0.015 | [12] 0.009 | [13] -0.001 | [14] -0.057 | [15] -0.018 | [16] -0.11 | [17] 0.023 | [18] -0.018 | [19] 0 | [20] 0.009

MTOR (UniProt P42345)
active: [16] -0.288
inactive: [1] 0.015 | [2] 0.041 | [3] 0.021 | [4] -0.011 | [5] 0.036 | [6] 0.047 | [7] 0.034 | [8] -0.004 | [9] 0.065 | [10] -0.03 | [11] -0.029 | [12] -0.03 | [13] 0.183 | [14] 0.011 | [15] -0.084 | [17] -0.002 | [18] 0.046 | [19] -0.044 | [20] 0.014

MRPS21 (UniProt P82921)
inactive: [1] 0.014 | [2] -0.04 | [3] -0.096 | [4] 0.042 | [5] -0.241 | [6] -0.138 | [7] -0.019 | [8] 0.297 | [9] -0.091 | [10] -0.07 | [11] -0.143 | [12] 0.029 | [13] 0.172 | [14] -0.038 | [15] -0.069 | [16] 0.063 | [17] 0.063 | [18] 0.052 | [19] -0.091 | [20] -0.207

MT-ATP6 (UniProt P00846)
UniProt P00846, sequence (P00846 whole entry, looked up): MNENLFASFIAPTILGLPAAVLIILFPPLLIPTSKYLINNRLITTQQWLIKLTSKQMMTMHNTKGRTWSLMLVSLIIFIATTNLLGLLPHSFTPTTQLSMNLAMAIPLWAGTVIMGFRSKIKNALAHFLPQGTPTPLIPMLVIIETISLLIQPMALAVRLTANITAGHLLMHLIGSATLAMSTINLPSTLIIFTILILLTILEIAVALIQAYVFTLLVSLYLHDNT
inactive: [1] 0.207 | [2] 0.146 | [3] -0.042 | [4] -0.07 | [5] -0.078 | [6] -0.391 | [7] -0.048 | [8] -0.017 | [9] -0.073 | [10] -0.042 | [11] 0 | [12] -0.68 | [13] -0.178 | [14] -0.178 | [15] -0.033 | [16] -0.06 | [17] -0.165 | [18] -0.162 | [19] -0.218 | [20] -0.072

MXRA7 (UniProt P84157)
UniProt P84157, sequence (P84157 whole entry, looked up): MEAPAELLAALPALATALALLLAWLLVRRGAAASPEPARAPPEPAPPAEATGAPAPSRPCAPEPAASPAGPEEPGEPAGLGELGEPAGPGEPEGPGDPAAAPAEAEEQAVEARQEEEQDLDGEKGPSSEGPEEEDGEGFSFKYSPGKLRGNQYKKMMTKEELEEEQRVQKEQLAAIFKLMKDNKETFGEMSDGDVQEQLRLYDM
inactive: [1] -0.052 | [2] -0.109 | [3] -0.083 | [4] 0.047 | [5] -0.067 | [6] 0.018 | [7] -0.033 | [8] 0.037 | [9] -0.038 | [10] 0.013 | [11] 0.098 | [12] 0.048 | [13] -0.064 | [14] -0.012 | [15] 0.116 | [16] 0.075 | [17] -0.083 | [18] -0.049 | [19] -0.011 | [20] -0.045

NOB1 (UniProt Q9ULX3)
UniProt Q9ULX3, sequence (Q9ULX3 whole entry, looked up): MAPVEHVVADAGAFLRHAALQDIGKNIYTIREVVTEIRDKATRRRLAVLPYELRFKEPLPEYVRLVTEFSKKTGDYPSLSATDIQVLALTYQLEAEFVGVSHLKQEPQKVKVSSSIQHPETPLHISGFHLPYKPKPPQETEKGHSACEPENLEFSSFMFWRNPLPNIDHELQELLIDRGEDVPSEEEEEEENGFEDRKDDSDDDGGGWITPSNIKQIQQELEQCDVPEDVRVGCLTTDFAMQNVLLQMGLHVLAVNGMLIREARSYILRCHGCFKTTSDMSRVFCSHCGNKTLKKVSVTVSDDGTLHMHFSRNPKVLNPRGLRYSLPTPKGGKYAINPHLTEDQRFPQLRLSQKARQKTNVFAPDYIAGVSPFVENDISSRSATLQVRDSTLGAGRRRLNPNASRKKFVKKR
active: [14] 0.288
inactive: [1] 0.048 | [2] 0.061 | [3] -0.106 | [4] 0.017 | [5] -0.025 | [6] -0.08 | [7] 0.081 | [8] 0.053 | [9] 0.045 | [10] -0.078 | [11] -0.062 | [12] -0.025 | [13] -0.083 | [15] -0.033 | [16] -0.15 | [17] 0.053 | [18] 0.068 | [19] 0.047 | [20] -0.031

NELFB isoform 2 (UniProt Q8WX92)
UniProt Q8WX92, sequence (Q8WX92 whole entry, looked up): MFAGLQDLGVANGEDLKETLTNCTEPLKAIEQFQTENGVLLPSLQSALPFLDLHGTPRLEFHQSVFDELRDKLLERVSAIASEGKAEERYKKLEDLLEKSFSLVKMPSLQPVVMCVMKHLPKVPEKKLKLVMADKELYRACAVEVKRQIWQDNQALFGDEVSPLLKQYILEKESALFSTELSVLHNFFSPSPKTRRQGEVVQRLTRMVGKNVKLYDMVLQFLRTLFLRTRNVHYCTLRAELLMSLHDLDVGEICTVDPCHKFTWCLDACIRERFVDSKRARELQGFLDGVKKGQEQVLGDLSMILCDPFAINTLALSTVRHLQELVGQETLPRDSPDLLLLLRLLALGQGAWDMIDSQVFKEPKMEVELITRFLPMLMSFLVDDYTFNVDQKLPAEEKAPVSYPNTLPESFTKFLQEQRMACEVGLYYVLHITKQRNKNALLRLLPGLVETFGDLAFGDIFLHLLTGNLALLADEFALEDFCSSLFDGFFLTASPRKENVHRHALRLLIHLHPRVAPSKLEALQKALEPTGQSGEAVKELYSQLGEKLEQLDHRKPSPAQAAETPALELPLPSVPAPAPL
inactive: [1] 0.046 | [2] 0.151 | [3] 0 | [4] -0.036 | [5] 0.054 | [6] 0.07 | [7] -0.049 | [8] 0.01 | [9] -0.075 | [10] -0.025 | [11] -0.03 | [12] -0.045 | [13] -0.144 | [14] -0.067 | [15] -0.154 | [16] -0.112 | [17] 0.001 | [18] 0.022 | [19] 0.017 | [20] 0.042

MTHFS (UniProt P49914)
UniProt P49914, sequence (P49914 whole entry, looked up): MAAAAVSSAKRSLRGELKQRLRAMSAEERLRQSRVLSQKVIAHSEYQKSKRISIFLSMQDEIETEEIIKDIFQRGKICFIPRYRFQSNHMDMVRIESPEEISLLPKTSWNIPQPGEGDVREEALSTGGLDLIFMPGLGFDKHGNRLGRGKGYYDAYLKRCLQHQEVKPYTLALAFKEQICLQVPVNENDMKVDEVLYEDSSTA
inactive: [1] 0.01 | [2] 0.062 | [3] 0.055 | [4] -0.003 | [5] 0.034 | [6] -0.024 | [7] 0.026 | [8] 0.083 | [9] -0.014 | [10] -0.12 | [11] -0.003 | [12] -0.01 | [13] -0.009 | [14] -0.09 | [15] -0.095 | [16] -0.009 | [17] 0.007 | [18] -0.03 | [19] -0.044 | [20] 0.031

NEMP1 (UniProt O14524)
active: [16] -0.508
inactive: [1] -0.003 | [2] -0.011 | [3] -0.027 | [4] 0.023 | [5] 0.049 | [6] 0.016 | [7] -0.056 | [8] -0.162 | [9] 0.068 | [10] 0.048 | [11] 0.003 | [12] -0.01 | [13] -0.081 | [14] -0.03 | [15] -0.023 | [17] 0.08 | [18] 0.009 | [19] 0.099 | [20] -0.119

NSUN2 (UniProt Q08J23)
UniProt Q08J23, sequence (Q08J23 whole entry, looked up): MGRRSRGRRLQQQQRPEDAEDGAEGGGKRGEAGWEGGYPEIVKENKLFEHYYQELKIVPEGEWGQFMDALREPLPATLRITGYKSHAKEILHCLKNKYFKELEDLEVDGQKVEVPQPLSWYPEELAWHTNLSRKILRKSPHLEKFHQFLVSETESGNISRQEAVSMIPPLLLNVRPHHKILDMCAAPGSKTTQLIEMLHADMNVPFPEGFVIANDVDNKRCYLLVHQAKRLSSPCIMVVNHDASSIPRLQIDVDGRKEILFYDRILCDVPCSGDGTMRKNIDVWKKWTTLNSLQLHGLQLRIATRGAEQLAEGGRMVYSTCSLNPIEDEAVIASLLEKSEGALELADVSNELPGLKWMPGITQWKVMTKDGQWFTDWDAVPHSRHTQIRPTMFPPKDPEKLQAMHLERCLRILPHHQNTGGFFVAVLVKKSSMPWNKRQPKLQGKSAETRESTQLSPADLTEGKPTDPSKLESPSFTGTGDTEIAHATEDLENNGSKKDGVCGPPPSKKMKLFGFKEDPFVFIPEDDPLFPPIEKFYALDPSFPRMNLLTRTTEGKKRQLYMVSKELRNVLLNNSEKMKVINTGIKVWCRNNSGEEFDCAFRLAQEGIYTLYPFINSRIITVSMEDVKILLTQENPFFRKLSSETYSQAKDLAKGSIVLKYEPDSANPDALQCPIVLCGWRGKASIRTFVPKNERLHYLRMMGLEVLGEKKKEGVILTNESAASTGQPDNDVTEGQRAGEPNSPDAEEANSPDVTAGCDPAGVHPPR
inactive: [1] -0.017 | [2] 0.137 | [3] -0.002 | [4] 0.038 | [5] -0.018 | [6] 0.006 | [7] -0.052 | [8] -0.112 | [9] -0.067 | [10] 0.064 | [11] -0.02 | [12] -0.029 | [13] -0.165 | [14] 0.062 | [15] -0.008 | [17] 0.026 | [18] 0.058 | [19] 0.008 | [20] -0.075
active: [16] -0.314

NARS2 (UniProt Q96I59)
active: [16] -0.31
inactive: [1] 0.037 | [2] 0.065 | [3] 0.07 | [4] 0.008 | [5] -0.018 | [6] -0.004 | [7] 0.053 | [8] 0.017 | [9] -0.002 | [10] -0.083 | [11] 0.044 | [12] 0.03 | [13] 0.034 | [14] -0.034 | [15] -0.121 | [17] -0.019 | [18] -0.019 | [19] -0.002 | [20] -0.006

NUDCD2 (UniProt Q8WVJ2)
UniProt Q8WVJ2, sequence (Q8WVJ2 whole entry, looked up): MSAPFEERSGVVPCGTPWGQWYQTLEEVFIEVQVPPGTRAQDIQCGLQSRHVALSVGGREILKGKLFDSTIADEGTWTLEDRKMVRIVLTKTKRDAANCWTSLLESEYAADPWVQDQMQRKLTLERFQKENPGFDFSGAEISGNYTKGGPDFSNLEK
inactive: [1] 0.054 | [2] -0.003 | [3] 0.019 | [4] -0.071 | [5] 0.025 | [6] 0.018 | [7] -0.014 | [8] 0.012 | [9] -0.107 | [10] -0.08 | [11] -0.032 | [12] -0.035 | [13] -0.027 | [14] 0.033 | [15] -0.045 | [16] -0.248 | [17] -0.012 | [18] 0.066 | [19] -0.023 | [20] -0.064

NAT14 (UniProt Q8WUY8)
UniProt Q8WUY8, sequence (Q8WUY8 whole entry, looked up): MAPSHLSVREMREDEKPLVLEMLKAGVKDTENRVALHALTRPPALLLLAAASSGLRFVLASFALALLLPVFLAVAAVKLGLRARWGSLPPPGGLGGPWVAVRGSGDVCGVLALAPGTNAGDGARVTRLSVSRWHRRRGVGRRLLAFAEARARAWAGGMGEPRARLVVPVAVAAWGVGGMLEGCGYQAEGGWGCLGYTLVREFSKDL
inactive: [1] -0.016 | [2] 0.079 | [3] -0.002 | [4] 0.014 | [5] 0.057 | [6] 0.046 | [7] 0.135 | [8] 0.033 | [9] 0.002 | [10] -0.084 | [11] -0.061 | [12] 0.019 | [13] -0.033 | [14] -0.028 | [15] -0.257 | [16] -0.185 | [17] 0.027 | [18] -0.074 | [19] 0.022 | [20] -0.187

MSH2 (UniProt P43246)
UniProt P43246, sequence (P43246 whole entry, looked up): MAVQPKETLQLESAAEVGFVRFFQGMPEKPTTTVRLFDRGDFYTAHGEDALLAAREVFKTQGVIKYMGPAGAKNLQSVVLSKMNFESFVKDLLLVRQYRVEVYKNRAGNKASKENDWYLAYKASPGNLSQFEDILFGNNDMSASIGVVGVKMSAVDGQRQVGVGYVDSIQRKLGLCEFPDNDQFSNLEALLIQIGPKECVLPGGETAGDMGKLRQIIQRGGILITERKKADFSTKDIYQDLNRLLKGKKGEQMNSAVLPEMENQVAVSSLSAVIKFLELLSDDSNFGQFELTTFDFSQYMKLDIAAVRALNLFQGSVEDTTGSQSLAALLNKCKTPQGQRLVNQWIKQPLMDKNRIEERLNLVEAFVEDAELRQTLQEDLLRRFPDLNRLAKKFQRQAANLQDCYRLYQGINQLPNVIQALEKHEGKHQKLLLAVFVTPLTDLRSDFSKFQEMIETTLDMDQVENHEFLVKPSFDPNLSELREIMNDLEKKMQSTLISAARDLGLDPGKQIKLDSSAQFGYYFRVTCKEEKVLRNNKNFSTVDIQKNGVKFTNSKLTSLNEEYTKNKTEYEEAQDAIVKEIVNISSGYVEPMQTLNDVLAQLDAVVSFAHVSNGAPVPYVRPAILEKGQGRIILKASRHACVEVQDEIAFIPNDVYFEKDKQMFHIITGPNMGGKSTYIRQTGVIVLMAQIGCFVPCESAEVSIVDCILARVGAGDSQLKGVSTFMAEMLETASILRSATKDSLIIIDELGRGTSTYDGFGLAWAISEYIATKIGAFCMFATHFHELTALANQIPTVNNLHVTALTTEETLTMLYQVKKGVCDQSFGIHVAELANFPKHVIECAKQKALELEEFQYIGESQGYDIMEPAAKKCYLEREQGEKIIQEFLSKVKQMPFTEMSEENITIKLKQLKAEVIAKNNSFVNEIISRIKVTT
active: [20] 0.357
inactive: [1] 0.038 | [2] 0.109 | [3] 0.066 | [4] -0.004 | [5] 0.037 | [6] 0.025 | [7] -0.016 | [8] 0.035 | [9] -0.064 | [10] -0.059 | [11] -0.024 | [12] -0.066 | [13] 0.018 | [14] -0.031 | [15] -0.041 | [16] -0.019 | [17] 0.023 | [18] -0.023 | [19] -0.015
